Results: PubChem BioAssay (NCATS)
Records with an inconclusive call do not appear. The source made the active and inactive calls. Calls follow the shape of the dose curve; as a rule, active = well fitted inhibition curve with a large enough effect; inconclusive = small, poorly fitted or top-dose-only effect; inactive = flat fitted curve, though single readings scatter.

Columns and labels:
[1] = qHTS profiling for inhibitors of Plasmodium falciparum proliferation (AID 504749);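 as to activity, negative = inhibition: 0% = DMSO vehicle and full inhibition = artemisinin control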; as to all read-outs here: nearly all actives have a fitted effect of over 60% in size; conditions: P. falciparum in erythrocytes, SYBR Green DNA, 72 h; for activity, negative = inhibition: at 28.7 µM (top of the series)
Procedure, shortened: (§1)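 Infected RBCs, 0.3% parasitemia/2.5% Hct final; cpd 72 h, 37 C, 5% CO2; lysis buffer with saponin/triton/SYBR Green I, o/n RT dark; FI 485/535; norm. to artemisinin (0.29 uM) and DMSO.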

3D7 = experiment: as above; conditions: P. falciparum in erythrocytes, SYBR Green DNA, 72 h; series mostly up to 28.7 µM
Procedure, shortened: as §1

ATS95 = experiment: as above; conditions: P. falciparum in erythrocytes, SYBR Green DNA, 72 h; series mostly up to 28.7 µM
Procedure, shortened: as §1

C2A = experiment: as above; conditions: P. falciparum in erythrocytes, SYBR Green DNA, 72 h; series mostly up to 28.7 µM
Procedure, shortened: as §1

CP185 = experiment: as above; conditions: P. falciparum in erythrocytes, SYBR Green DNA, 72 h; series mostly up to 28.7 µM
Procedure, shortened: as §1

CP192 = experiment: as above; conditions: P. falciparum in erythrocytes, SYBR Green DNA, 72 h; series mostly up to 28.7 µM
Procedure, shortened: as §1

CP201 = experiment: as above; conditions: P. falciparum in erythrocytes, SYBR Green DNA, 72 h; series mostly up to 28.7 µM
Procedure, shortened: as §1

CP211 = experiment: as above; conditions: P. falciparum in erythrocytes, SYBR Green DNA, 72 h; series mostly up to 28.7 µM
Procedure, shortened: as §1

CP215 = experiment: as above; conditions: P. falciparum in erythrocytes, SYBR Green DNA, 72 h; series mostly up to 28.7 µM
Procedure, shortened: as §1

CP217 = experiment: as above; conditions: P. falciparum in erythrocytes, SYBR Green DNA, 72 h; series mostly up to 28.7 µM
Procedure, shortened: as §1

AA1029 = experiment: as above; conditions: P. falciparum in erythrocytes, SYBR Green DNA, 72 h; series mostly up to 28.7 µM
Procedure, shortened: as §1

AS120 = experiment: as above; conditions: P. falciparum in erythrocytes, SYBR Green DNA, 72 h; series mostly up to 28.7 µM
Procedure, shortened: as §1

ATS189 = experiment: as above; conditions: P. falciparum in erythrocytes, SYBR Green DNA, 72 h; series mostly up to 28.7 µM
Procedure, shortened: as §1

CP191 = experiment: as above; conditions: P. falciparum in erythrocytes, SYBR Green DNA, 72 h; series mostly up to 28.7 µM
Procedure, shortened: as §1

CP194 = experiment: as above; conditions: P. falciparum in erythrocytes, SYBR Green DNA, 72 h; series mostly up to 28.7 µM
Procedure, shortened: as §1

CP203 = experiment: as above; conditions: P. falciparum in erythrocytes, SYBR Green DNA, 72 h; series mostly up to 28.7 µM
Procedure, shortened: as §1

CP237 = experiment: as above; conditions: P. falciparum in erythrocytes, SYBR Green DNA, 72 h; series mostly up to 28.7 µM
Procedure, shortened: as §1

CP238 = experiment: as above; conditions: P. falciparum in erythrocytes, SYBR Green DNA, 72 h; series mostly up to 28.7 µM
Procedure, shortened: as §1

7G8 = experiment: as above; conditions: P. falciparum in erythrocytes, SYBR Green DNA, 72 h; series mostly up to 28.7 µM
Procedure, shortened: as §1
Potency is read from the fitted curve at half-maximal effect.

CN(C)CCCN1c2ccccc2C(C)(C)c2ccccc21
inactive: activity, negative = inhibition ([1]; parasite line A) -5.82% | activity, negative = inhibition ([1]; parasite line B) -11.4% | Potency (3D7) | Potency (C2A) | Potency (CP185) | Potency (CP192) | Potency (CP201) | Potency (CP211) | Potency (CP215) | Potency (CP217)
active: Potency (ATS95) 8.91 µM

COCC(=O)Nc1cc(Sc2ccccc2)ccc1N=C(NC(=O)OC)NC(=O)OC
inactive: activity, negative = inhibition ([1]; parasite line A) 17.1% | activity, negative = inhibition ([1]; parasite line B) 26.6% | Potency (3D7) | Potency (AA1029) | Potency (AS120) | Potency (ATS189) | Potency (ATS95) | Potency (C2A) | Potency (CP185) | Potency (CP191) | Potency (CP192) | Potency (CP194) | Potency (CP201) | Potency (CP203) | Potency (CP211) | Potency (CP215) | Potency (CP217) | Potency (CP237) | Potency (CP238)

CCOc1ccc2c(c1)C(C)=CC(C)(C)N2
inactive: activity, negative = inhibition ([1]; parasite line A) -19.3% | activity, negative = inhibition ([1]; parasite line B) -4.99% | Potency (7G8) | Potency (AA1029) | Potency (AS120) | Potency (ATS189) | Potency (ATS95) | Potency (C2A) | Potency (CP185) | Potency (CP191) | Potency (CP192) | Potency (CP194) | Potency (CP201) | Potency (CP203) | Potency (CP211) | Potency (CP217) | Potency (CP237) | Potency (CP238)

CC(=O)Oc1c(C)cc(OCC(O)CNC(C)C)c(C)c1C (stereo not given)
inactive: Potency (3D7) | Potency (7G8) | Potency (AA1029) | Potency (AS120) | Potency (ATS189) | Potency (ATS95) | Potency (C2A) | Potency (CP185) | Potency (CP191) | Potency (CP192) | Potency (CP194) | Potency (CP201) | Potency (CP203) | Potency (CP211) | Potency (CP215) | Potency (CP217) | Potency (CP237) | Potency (CP238)

CCCCC(CC)COC(=O)CC(C(=O)OCC(CC)CCCC)S(=O)(=O)O (stereo not given)
inactive: Potency (CP192) | Potency (CP194) | Potency (CP201) | Potency (CP203) | Potency (CP211) | Potency (CP215)

C#C[C@]1(O)CC[C@H]2[C@@H]3CCC4=CCCC[C@@H]4[C@H]3C(=C)C[C@@]21CC
inactive: Potency (7G8) | Potency (C2A) | Potency (CP192) | Potency (CP194) | Potency (CP201) | Potency (CP203) | Potency (CP211) | Potency (CP215) | Potency (CP237)
active: Potency (CP191) 10 µM

CCCCCCOc1ccc(C(=N)N(CCCC)CCCC)c2ccccc12
active: Potency ([1]; parasite line A) 7.08 µM | Potency (3D7) 5.01 µM | Potency (7G8) 4.47 µM | Potency (ATS189) 10 µM | Potency (C2A) 11.2 µM | Potency (CP185) 10 µM | Potency (CP191) 4.47 µM | Potency (CP192) 19 µM | Potency (CP201) 16.9 µM | Potency (CP217) 7.94 µM | Potency (CP237) 11.2 µM

NC(=O)c1ncn(C2OC(CO)C(O)C2O)n1 (stereo not given)
inactive: activity, negative = inhibition ([1]; parasite line A) -11.3% | activity, negative = inhibition ([1]; parasite line B) -20.5% | Potency (3D7) | Potency (AA1029) | Potency (AS120) | Potency (ATS189) | Potency (ATS95) | Potency (CP185) | Potency (CP191) | Potency (CP192) | Potency (CP194) | Potency (CP201) | Potency (CP203) | Potency (CP211) | Potency (CP215) | Potency (CP217) | Potency (CP237) | Potency (CP238)
active: Potency (7G8) 7.94 µM

C[C@H]1C[C@H]2[C@@H]3CCC4=CC(=O)C=C[C@]4(C)[C@@]3(F)[C@@H](O)C[C@]2(C)[C@@]1(O)C(=O)CO
inactive: activity, negative = inhibition ([1]; parasite line A) 15.5% | activity, negative = inhibition ([1]; parasite line B) 5.52% | Potency (3D7) | Potency (AA1029) | Potency (AS120) | Potency (ATS189) | Potency (ATS95) | Potency (C2A) | Potency (CP185) | Potency (CP191) | Potency (CP192) | Potency (CP194) | Potency (CP201) | Potency (CP203) | Potency (CP211) | Potency (CP215) | Potency (CP217) | Potency (CP237) | Potency (CP238)

COC(=O)CCC(=O)CN
inactive: activity, negative = inhibition ([1]; parasite line A) 6.69% | activity, negative = inhibition ([1]; parasite line B) 8.06% | Potency (3D7) | Potency (AA1029) | Potency (AS120) | Potency (ATS189) | Potency (ATS95) | Potency (C2A) | Potency (CP185) | Potency (CP191) | Potency (CP192) | Potency (CP201) | Potency (CP203) | Potency (CP211) | Potency (CP215) | Potency (CP217) | Potency (CP237) | Potency (CP238)

Cc1c(C)c2c(c(C)c1O)CC[C@@](C)(CCC[C@@H](C)CCC[C@@H](C)CCCC(C)C)O2
inactive: activity, negative = inhibition ([1]; parasite line B) 18% | Potency (3D7) | Potency (7G8) | Potency (AA1029) | Potency (ATS189) | Potency (ATS95) | Potency (C2A) | Potency (CP185) | Potency (CP191) | Potency (CP192) | Potency (CP194) | Potency (CP201) | Potency (CP203) | Potency (CP211) | Potency (CP215) | Potency (CP217) | Potency (CP237) | Potency (CP238)

CCOC(=O)C1=C(C)NC(C)=C(C(=O)OCC)C1c1ccccc1C=CC(=O)OC(C)(C)C
active: Potency ([1]; parasite line A) 11.2 µM | Potency (3D7) 11.2 µM | Potency (7G8) 7.94 µM | Potency (AA1029) 8.91 µM | Potency (AS120) 8.91 µM | Potency (ATS95) 10 µM | Potency (CP185) 11.2 µM | Potency (CP191) 8.91 µM | Potency (CP192) 12 µM | Potency (CP194) 15.1 µM | Potency (CP203) 19 µM | Potency (CP211) 15.1 µM | Potency (CP215) 16.9 µM | Potency (CP217) 10 µM | Potency (CP237) 8.91 µM | Potency (CP238) 10 µM
inactive: Potency (C2A)

O=C(Nc1cccc(C(F)(F)F)c1)c1cc(Br)cc(Br)c1O
active: Potency ([1]; parasite line B) 10 µM | Potency (7G8) 6.31 µM | Potency (AS120) 12.6 µM | Potency (CP203) 15.1 µM | Potency (CP211) 12 µM | Potency (CP215) 12 µM | Potency (CP217) 8.91 µM

CC(=O)Oc1cc(C)c(OC(C)=O)c2ccccc12
active: Potency (3D7) 8.91 µM | Potency (7G8) 5.01 µM | Potency (AS120) 10 µM | Potency (C2A) 11.2 µM | Potency (CP192) 10.7 µM

CCCCCCCC/C=C\CCCCCCCC(=O)O
inactive: activity, negative = inhibition ([1]; parasite line A) 12.9% | Potency (3D7) | Potency (7G8) | Potency (AA1029) | Potency (AS120) | Potency (ATS189) | Potency (ATS95) | Potency (C2A) | Potency (CP185) | Potency (CP191) | Potency (CP192) | Potency (CP194) | Potency (CP201) | Potency (CP203) | Potency (CP211) | Potency (CP215) | Potency (CP217) | Potency (CP237) | Potency (CP238)
